According to the supplement of paper PMC8877412:
Where a name gives a salt, the structure may show the parent alone. ± gives the uncertainty stated by the source.

Each compound was assayed on NCC-PMP1-C1 (assay: cell viability relative to DMSO control; higher = less growth inhibition). Conditions: 10 µM; 72 h.
Experimental: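 NCC-PMP1-C1 pseudomyxoma peritonei cells were seeded in 384-well plates coated with Matrigel and MEF (1e4 cells). Viability was read after 72 h by CCK-8 and expressed as % of the DMSO control, mean ± SD of duplicates.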

Structure (SMILES)	cell viability [%]
CC(=O)O[C@]1(C(C)=O)CC[C@H]2[C@@H]3C=C(C)C4=CC(=O)CC[C@]4(C)[C@H]3CC[C@@]21C [Megestrol Acetate]	91.4 ± 16
COc1cc(N2CCC(N3CCN(C)CC3)CC2)ccc1Nc1ncc(Cl)c(Nc2ccccc2S(=O)(=O)C(C)C)n1	38.3 ± 2.1
CS(=O)(=O)OCCCCOS(C)(=O)=O [Busulfan]	121 ± 7.5
CCC(C)n1ncn(-c2ccc(N3CCN(c4ccc(OCC5COC(Cn6cncn6)(c6ccc(Cl)cc6Cl)O5)cc4)CC3)cc2)c1=O (stereo not given) [Itraconazole]	81.9 ± 2.1
O=C1CCC(N2C(=O)c3ccccc3C2=O)C(=O)N1 (stereo not given) [Thalidomide]	110 ± 6.2
CC[C@@]1(O)C(=O)OCc2c1cc1n(c2=O)Cc2cc3c(CN(C)C)c(O)ccc3nc2-1 [Topotecan HCl]	55.8 ± 2.9
CC(=O)O[C@H]1C(=O)[C@@]2(C)[C@H]([C@H](OC(=O)c3ccccc3)[C@]3(O)C[C@H](OC(=O)[C@H](O)[C@@H](NC(=O)c4ccccc4)c4ccccc4)C(C)=C1C3(C)C)[C@]1(OC(C)=O)CO[C@@H]1C[C@@H]2O [Paclitaxel]	81.6 ± 12
Cc1ccc(Nc2nccc(N(C)c3ccc4c(C)n(C)nc4c3)n2)cc1S(N)(=O)=O	72.5 ± 0.73
O=C(c1cc(Cc2n[nH]c(=O)c3ccccc23)ccc1F)N1CCN(C(=O)C2CC2)CC1	92.3 ± 8.4
Cc1ccc(-n2[nH]c(C)c(N=Nc3cccc(-c4cccc(C(=O)O)c4)c3O)c2=O)cc1C [Eltrombopag Olamine]	113 ± 3.3
CCc1c2c(nc3ccc(OC(=O)N4CCC(N5CCCCC5)CC4)cc13)-c1cc3c(c(=O)n1C2)COC(=O)[C@]3(O)CC [Irinotecan HCl Trihydrate]	101 ± 4.5
O=C(CCBr)N1CCN(C(=O)CCBr)CC1 [Pipobroman-D8]	84 ± 7.7
CN(CCOc1ccc(CC2SC(=O)NC2=O)cc1)c1ccccn1 (stereo not given) [Rosiglitazone]	101 ± 3.3
Nc1nc(CC(=O)Nc2ccc(CCNC[C@H](O)c3ccccc3)cc2)cs1 [Mirabegron]	101 ± 5.9
O=c1[nH]cc(F)c(=O)[nH]1 [Fluorouracil (5-Fluoracil, 5-FU)]	86.7 ± 7.5
CCCS(=O)(=O)Nc1ccc(F)c(C(=O)c2c[nH]c3ncc(-c4ccc(Cl)cc4)cc23)c1F [Vemurafenib (PLX4032, RG7204)]	-12.5 ± 0.2
Cc1ccc(C(=O)Nc2ccc(CN3CCN(C)CC3)c(C(F)(F)F)c2)cc1C#Cc1cnc2cccnn12	1.8 ± 0.67
Nc1[nH]cnc2ncnc1-2 [Adenine HCl]	108 ± 25
Nc1nc2[nH]cc(CCc3ccc(C(=O)N[C@@H](CCC(=O)O)C(=O)O)cc3)c2c(=O)[nH]1 [Pemetrexed Disodium Hydrate]	101 ± 18
Nc1ncn([C@H]2C[C@H](O)[C@@H](CO)O2)c(=O)n1 [Decitabine]	95.2 ± 0.53
CC1=C(/C=C/C(C)=C/C=C/C(C)=C/C(=O)O)C(C)(C)CCC1 [Tretinoin]	129 ± 16
Cc1ccc(NC(=O)c2ccc(CN3CCN(C)CC3)cc2)cc1Nc1nccc(-c2cccnc2)n1 [Imatinib Mesylate (STI571)]	75.2 ± 4.4
C=CC(=O)N1CCC[C@@H](n2nc(-c3ccc(Oc4ccccc4)cc3)c3c(N)ncnc32)C1	59 ± 5.5
CCC[C@@H]1C[C@@H](C(=O)N[C@@H]([C@H]2O[C@H](SC)[C@H](O)[C@@H](O)[C@H]2O)[C@@H](C)O)N(C)C1 [Lincomycin HCl]	74.4 ± 15
CC(=O)Oc1ccccc1C(=O)O [Aspirin]	110 ± 4.8
Clc1ccc(Nc2nnc(Cc3ccncc3)c3ccccc23)cc1 [Vatalanib (PTK787) 2HCl]	84.5 ± 1.8
O=C(/C=C/c1cccc(S(=O)(=O)Nc2ccccc2)c1)NO [Belinostat (PXD101)]	7.52 ± 0.13
COC(=O)C[C@](O)(CCCC(C)(C)O)C(=O)O[C@@H]1C(OC)=C[C@]23CCCN2CCc2cc4c(cc2[C@H]13)OCO4 [Homoharringtonine]	-1.02 ± 0.42
CC(C)(C)c1cc(NC(=O)Nc2ccc(-c3cn4c(n3)sc3cc(OCCN5CCOCC5)ccc34)cc2)no1 [Quizartinib (AC220)]	78.9
CO[C@H]1C[C@@H]2CC[C@@H](C)[C@@](O)(O2)C(=O)C(=O)N2CCCC[C@H]2C(=O)O[C@H]([C@H](C)C[C@@H]2CC[C@@H](OC(=O)C(C)(CO)CO)[C@H](OC)C2)CC(=O)[C@H](C)/C=C(\C)[C@@H](O)[C@@H](OC)C(=O)[C@H](C)C[C@H](C)/C=C/C=C/C=C/1C	155 ± 67
